Screens from PubChem.
PKA-R2B act: activators of PKA-R2B holoenzyme, primary screen, biochemical, fluorescence polarization, Cy5-IP20, human. AID 504700, 2011. activation, % at 11.4 µM. cAMP-dependent protein kinase catalytic subunit beta (Homo sapiens) + cAMP-dependent …. PKA-R2B holoenzyme dissociation; R2B truncated from residue 108, S112A mutant; 0% DMSO only, 100% 113 µM cGMP. 340,000 compounds, 0.079% hits;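 active = activation above a cutoff set at the mean over all compounds plus 3 SD, cut at about 18% in these data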;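 note: higher means more holoenzyme dissociation and a rise in polarization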
PKA-R1A act: activators of PKA-R1A holoenzyme, primary screen, biochemical, fluorescence polarization, Cy5-IP20, bovine R1A, mouse PKAc; 340,000 compounds, 0.083% hits; PKA-R1A dissociation; scaled: DMSO 0%, 113 µM cGMP 100%; AID 504707, 2011; activation, % at 11.4 µM;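 active = percent activation above the mean of all tested compounds plus 3 SD, cut at about 19% in these data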;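 note: higher means more PKAc released from R1A so a rise in polarization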
Rin1 Abl inh: inhibitors of Rin1-Abl protein binding, primary screen, biochemical, TR-FRET; inhibition, % at 7.35 µM; 360,000 compounds, 0.4% hits; Tyrosine-protein kinase ABL1 (Homo sapiens) + Ras and Rab interactor 1 (Homo sapiens), …; in the data active = inhibition above about 5%, passing the limit was not always enough
IDE cell activ: human IDE activators in live cells, primary screen, fluorescence polarization, HEK cells, FAbeta-B substrate; activation, % at 5.96 µM; AID 493087, 2011; FAbeta-B cleavage; 0% vehicle, 100% cell-free pure enzyme wells; 340,000 compounds, 0.073% hits;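 active = activation above the mean of all tested compounds plus 3 SD, set per screening campaign, cut at about 17% in these data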
IDE cell inh: human IDE inhibitors in live cells, primary screen, fluorescence polarization, HEK cells, FAbetaB substrate; 320,000 compounds, 0.41% hits; Insulin-degrading enzyme (Homo sapiens), P14735; inhibition, % at 5.59 µM; FAbetaB cleavage;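 active = percent inhibition above the average of all tested compounds plus 3 SD, set per screening campaign, cut at about 16% in these data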;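 note: IDE supplied by intact live HEK cells; FP after avidin binding of uncleaved biotin substrate so inhibition keeps polarization high; 0% = DMSO wells and 100% = 60 µM reference IDE inhibitor Ii1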
eLon inh: inhibitors of E. coli Lon protease, primary screen, biochemical, fluorescence polarization | AID 602123, 2011 | 360,000 compounds, 0.42% hits | inhibition, % at 7.94 µM | purified E. coli Lon protease; in the data active = inhibition above about 13%, passing the limit was not always enough;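 note: 0% = enzyme with probe and DMSO and 100% = no enzyme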
Rin1 Abl conf: Rin1-Abl binding inhibitor retest, confirmation, biochemical, TR-FRET. shares compounds with Rin1 Abl inh. purified proteins. inhibition, % at 7.35 µM. 1,300 compounds, 49% hits. AID 602124, 2011
GFP quench: GFP fluorescence inhibitors and quenchers, artefact control for Rin1-Abl interaction inhibitor project, biochemical; shares compounds with Rin1 Abl inh; inhibitors/quenchers counterscreen; inhibition, % at 6.75 µM; 1,300 compounds, 8.5% hits; AID 602125, 2011;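 note: ABL1-eGFP fusion protein alone without its partner RIN1-SBP; 0% = protein with vehicle and 100% = wells lacking protein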
GFP quench DR: GFP fluorescence inhibitors and quenchers, dose response, artefact control for Rin1-Abl interaction inhibitor project, biochemical | shares compounds with Rin1 Abl inh | GFP fluorescence interference/quenching counterscreen | IC50, µM | 230 tested, under 10 active | AID 602182, 2012; call rule not given here;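 note: ABL1-eGFP fusion protein alone without its RIN1 binding partner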
* marks the source's active call; other numbers are inactive results; i = inactive; . = not tested or not shown. Most compounds without a hit are left out; they make up all but 1.3% or so of the library. Cut-off read from the data, not from the text of the source, unless noted: active = inhibition above about 6.5%; inactive = the rest.

SMILES | PKA-R2B act | PKA-R1A act | Rin1 Abl inh | IDE cell activ | IDE cell inh | eLon inh | Rin1 Abl conf | GFP quench | others
CCOc1ccc(C(C(=O)NCC2CCCO2)N(C(=O)c2snc(C(N)=O)c2N)c2ccccc2F)cc1 (stereo unspecified) | -7.2 | 0.9 | 8.5* | 1.3 | 1.3 | 0.1 | 11.0* | 0.0
C[C@@H]1O[C@@H](O[C@@H]2[C@@H](O)[C@H](OCCc3ccc(O)c(O)c3)O[C@H](CO)[C@H]2OC(=O)/C=C/c2ccc(O)c(O)c2)[C@H](O)[C@H](O)[C@H]1O | -3.8 | -6.8 | 30.5* | 0.1 | 0.4 | 1.3 | 33.6* | 2.5
C[C@@H]1CCCCO[C@@H](CN(C)S(=O)(=O)c2ccccc2)[C@@H](C)CN([C@H](C)CO)C(=O)c2cc(NS(=O)(=O)c3ccc(F)cc3)ccc2O1 | 6.5 | -2.1 | 51.1* | . | . | -5.9 | 59.9* | -0.3 | GFP quench DR=>67.5
COc1ccc(S(=O)(=O)Nc2cccc(C(C)=O)c2)cc1Br | 4.0 | -5.2 | 0.3 | 2.2 | 0.5 | -7.7 | . | .
NC(=O)COC(=O)CCCSc1nc2ccccc2s1 | 1.3 | 6.8 | 11.4* | -1.5 | 0.7 | -7.3 | 11.3* | 0.7
CCCc1c(O)nc(SCCN(CC)CC)[nH]c1=O | -5.5 | -6.0 | 7.6* | 4.2 | 1.8 | 3.1 | -1.9 | 0.2
CC12CCC(=O)N1C(C(=O)N1CCN(S(=O)(=O)c3ccc(Br)cc3Cl)CC1)CS2 (stereo unspecified) | 5.7 | -1.1 | 18.6* | -10.5 | 11.8 | -1.9 | 17.4* | 1.5 | GFP quench DR=>67.5
COc1ccc(NC(=S)N2CCN(C/C=C/c3ccccc3)CC2)cc1 | -8.4 | 2.8 | 9.3* | 3.1 | -2.7 | -5.5 | -1.0 | -1.2
CC1CCCCN1S(=O)(=O)c1ccc(C(=O)Nc2nnc(C3=COCCO3)o2)cc1 (stereo unspecified) | -5.0 | -6.1 | 7.8* | 1.6 | 1.2 | -1.7 | 0.7 | -1.3
Cc1ccccc1-c1nc(CS(=O)CC(=O)NCc2ccccc2)c(C)o1 (stereo unspecified) | 0.9 | -8.6 | 0.1 | 0.7 | -0.1 | -7.8 | . | .
CN1CCS/C1=C\C=C1/SC(=S)N(CC(=O)O)C1=O | -1.2 | 7.8 | -29.1 | -100.7 | . | i | . | .
CN(C(=O)c1ccc(NC(=O)Cc2ccc(NC(=O)C3CCN(C(=O)C4CCCCC4)CC3)cc2)cc1)C1CCCC1 | -10.4 | 0.7 | 4.0 | 3.6 | . | 1.9 | . | .
C[C@H]1c2cccc(O)c2C(O)=C2C(=O)[C@]3(O)C(O)=C(C(N)=O)C(=O)[C@@H](N(C)C)C3[C@@H](O)C21 (stereo partly specified) | -1.5 | -4.9 | 5.0 | 4.2 | 0.3 | -1.2 | . | .
CC[C@]12c3[nH]c4ccc(OC)cc4c3CCN1C(=O)C(CC(=O)NCCc1ccccn1)C[C@@H]2C(=O)N1CCN(C(=O)c2ccco2)CC1 (stereo partly specified) | 4.5 | 4.9 | 16.0* | 2.2 | . | 1.7 | 6.0 | 2.2
CCCc1nn2c(=O)cc(CSCC(=O)Nc3ccc(F)cc3)nc2s1 | 0.5 | 5.1 | -0.7 | -3.8 | 5.8 | 7.3 | . | .
Cc1ccc2[nH]c3c(NCCN4CCOCC4)ncnc3c2c1 | -9.2 | -6.4 | -3.1 | -3.7 | . | -5.1 | . | .
COc1cccc(CNc2nc3nc(C)cc(=O)n3[nH]2)c1 | 13.3 | 4.9 | 3.0 | 5.5 | -3.0 | 0.2 | . | .
CC(=O)Nc1ccc(-c2ccnc3c2CC(C(=O)NCc2ccc(N4CCN(C)CC4)cc2)O3)cc1 (stereo unspecified) | . | . | 14.1* | . | . | -9.9 | 13.5* | -0.6
COc1cc(CNC2CCCC2)c(Br)cc1OC1CCCC1 | 1.5 | -7.8 | 4.3 | -0.1 | 2.5 | -6.1 | . | .
Cc1ccc(-c2nnc(SCc3nc(N)nc(Nc4ccccc4C)n3)n2N)cc1 | 4.6 | -7.5 | 18.1* | 3.0 | 0.9 | -15.1 | 0.4 | -0.8
CCOc1ccc(N(C(=O)c2snc(C(N)=O)c2N)C(C(=O)NC2CCCC2)c2ccncc2)cc1 (stereo unspecified) | -13.5 | -2.5 | 7.6* | 2.7 | -1.2 | 4.1 | 2.6 | -0.3
COc1ccc(OC)c(/C=N/NC(=O)c2cccc3ccccc23)c1 | 3.2 | -0.5 | 6.9* | -2.0 | -0.8 | -10.9 | -2.7 | 0.1
CC[C@]12c3[nH]c4ccc(OC)cc4c3CCN1C(=O)C(CC(=O)NCCCN(C)C)C[C@@H]2C(=O)N1CCN(C(=O)c2ccco2)CC1 (stereo partly specified) | -5.6 | 2.0 | 21.1* | 4.7 | . | -4.5 | 22.2* | 0.3 | GFP quench DR=>67.5
CN(C(=O)COC(=O)c1ccc(S(=O)(=O)N2CCOCC2)cc1)c1ccccc1 | 3.5 | 4.0 | -0.2 | 2.9 | 6.8 | -7.7 | . | .
CCn1c(SCc2ccc(C(=O)OC)o2)nnc1-c1c[nH]c2ccccc12 | -5.5 | 0.7 | 13.6* | 1.8 | -2.8 | -8.0 | 10.6* | -0.1
SMILES | PKA-R2B act | PKA-R1A act | Rin1 Abl inh | IDE cell activ | IDE cell inh | eLon inh | Rin1 Abl conf | GFP quench | others
CCCCCCCC/C=C\CCCCCCCC(=O)NCCO | -1.4 | -13.8 | -0.4 | 6.8 | -0.7 | 1.1 | . | .
CC(=O)c1sc(N/N=C/c2cccc(O)c2)nc1C | -5.7 | -8.8 | 1.7 | -12.9 | 12.4 | -29.0 | . | .
Cc1ccc(NC(=O)CN2CCN(Cc3ccccc3)CC2)cc1F | -10.9 | -2.7 | -1.1 | 5.8 | 2.7 | 3.4 | . | .
CCOC(=O)c1c(NC(=O)CN(C)C2CCN(C)CC2)sc(C(=O)Nc2ccccc2)c1C | -0.8 | -3.2 | 7.6* | -1.2 | 0.2 | 2.0 | -1.0 | -0.5
CCCOc1ccc(/C=C/C(=O)N2CCN(C(=O)c3ccco3)CC2)cc1OC | -7.1 | 11.1 | 15.4* | . | . | -12.5 | 16.8* | -0.7 | GFP quench DR=>67.5
CCCCN(Cc1ccccc1)S(=O)(=O)c1cc2c(cc1Br)CC(C)N2C(C)=O (stereo unspecified) | 1.2 | 0.7 | 2.0 | 1.8 | . | 6.0 | . | .
Cc1oc2ccc(OCc3cccc(Cl)c3)cc2c1C(=O)O | 1.4 | -0.4 | -1.4 | 6.6 | . | -1.2 | . | .
CC1Cc2cc(S(=O)(=O)NCCc3ccccc3)ccc2N1C(=O)C1CC1 (stereo unspecified) | -9.3 | -11.0 | -1.7 | 1.6 | -1.7 | -6.7 | . | .
CCCNc1ncnc2c1cnn2C1CCCCO1 (stereo unspecified) | 1.9 | -1.5 | 2.3 | 1.8 | . | -4.6 | . | .
OC[C@@H]1CN(Cc2ccc(Cl)cc2)C[C@H](n2cnc3c(NC4CC4)ncnc32)O1 | . | . | 17.4* | . | . | -19.4 | 20.1* | -4.4 | GFP quench DR=>67.6
Cc1ccc2c(c1)c1ncnc(N3CCN(c4ccccc4)CC3)c1n2C | -3.6 | 7.5 | -0.3 | -21.0 | 2.1 | 0.1 | . | .
